Drawing on PubChem BioAssay (EPA / NIEHS), this text covers outcome and AC50 for 32 molecules.

The AC50 is the concentration at which the activity in the assay is half-maximal.

A short description of assay [1]: ATG_E_Box_CIS: Attagene CIS-FACTORIAL HepG2 Assay for human Enhancer Box (E-box) (AID 2282936). The settings on record: HepG2 E-box cis-reporter transcription, actives raise or lower the signal. Put shortly: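 HepG2 cells transiently transfected with multiplexed cis-element reporter units, dosed 24 h; reporter mRNA quantified by RT-PCR, 6-FAM labelling, HpaI digestion and capillary electrophoresis. E-box (USF1) signal fitted bidirectionally vs DMSO.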

Assay [2] can be described thus: ATG_M_61_CIS: Attagene CIS-FACTORIAL HepG2 Assay for M61 Transcription Factor (Internal Marker) (AID 2282937). The settings on record: HepG2 Attagene CIS-FACTORIAL M61 internal marker reporter; actives raise or lower the signal. The gist of the method: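 This endpoint serves as an internal background control within a multiplexed HepG2 cis-reporter panel. Cells are exposed for 24 h; reporter mRNA is amplified, fluorescently labelled and sized by capillary electrophoresis, with DMSO as negative control.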

Assay [3] is described as follows: ATG_EGR_CIS: Attagene CIS-FACTORIAL HepG2 Assay for human Early Growth Response 1 (EGR1) (AID 2282938). The settings on record: HepG2 Attagene CIS-FACTORIAL EGR reporter mRNA; actives raise or lower the signal. Put shortly:
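HepG2, transient MRTU transfection (cis promoters), 24 h compound. RNA → RT (oligo-dT) → PCR → 6-FAM labelling → HpaI cut → CE fluorescence. Bidirectional fit, DMSO baseline.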

Assay [4] can be described thus: ATG_M_19_CIS: Attagene CIS-FACTORIAL HepG2 Assay for M19 Transcription Factor (Internal Marker) (AID 2282939). The note with it: HepG2 Attagene CIS-FACTORIAL M19 internal marker reporter; actives raise or lower the signal. The gist of the method: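 Chemical-treated HepG2 (24 h) with MRTU constructs; reporter transcripts detected by fluorescent RT-PCR fragment analysis on capillary electrophoresis. Internal background marker, DMSO as baseline.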

The nature of assay [5]: ATG_Ets_CIS: Attagene CIS-FACTORIAL HepG2 Assay for human Erythroblast Transformation Specific (ETS) (AID 2282941). The settings on record: HepG2 ETS cis-reporter transcription, actives raise or lower the signal. The gist of the method:
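HepG2 cells transiently transfected with cis-promoter reporter transcription units were dosed for 24 h; reporter mRNA was measured by RT-PCR, 6-FAM primer extension, HpaI digestion and capillary electrophoresis, with bidirectional fitting against DMSO baseline.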

The target in assay [6] is Hepatocyte nuclear factor 3-beta (Homo sapiens) (UniProt Q9Y261). As to the kind of experiment: ATG_FoxA2_CIS: Attagene CIS-FACTORIAL HepG2 Assay for human Forkhead box A2 (FOXA2) (AID 2282942). The note with it: HepG2 cis-reporter transcription factor activity, 24 h; actives raise or lower the signal. The gist of the method: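 Cells: HepG2, transient multiplex reporter transfection. Exposure 24 h. Detection: reporter-specific RT-PCR, fluorescent labelling, restriction digest, capillary electrophoresis. Analysis: bidirectional curve fit, DMSO as negative control.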
Hepatocyte nuclear factor 3-beta (Homo sapiens), sequence (Q9Y261 whole entry, looked up): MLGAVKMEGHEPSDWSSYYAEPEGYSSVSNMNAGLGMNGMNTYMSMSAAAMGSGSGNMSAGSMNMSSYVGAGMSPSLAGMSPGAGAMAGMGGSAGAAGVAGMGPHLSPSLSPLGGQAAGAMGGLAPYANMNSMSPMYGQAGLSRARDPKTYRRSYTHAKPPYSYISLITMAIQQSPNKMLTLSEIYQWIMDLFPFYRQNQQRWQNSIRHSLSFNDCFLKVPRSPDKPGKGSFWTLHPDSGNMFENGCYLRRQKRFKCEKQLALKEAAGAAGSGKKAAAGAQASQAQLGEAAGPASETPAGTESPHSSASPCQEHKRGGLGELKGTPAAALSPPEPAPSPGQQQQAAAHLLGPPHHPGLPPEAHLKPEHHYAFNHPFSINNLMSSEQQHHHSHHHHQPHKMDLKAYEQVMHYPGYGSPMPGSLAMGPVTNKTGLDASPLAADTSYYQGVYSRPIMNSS

Assay [7] can be described thus: ATG_GATA_CIS: Attagene CIS-FACTORIAL HepG2 Assay for human GATA Binding Protein (AID 2282944). The settings on record: HepG2 GATA cis-element reporter, Attagene multiplex mRNA; actives raise or lower the signal. Put shortly: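 Transfected cis-reporter HepG2 cells were treated with chemicals for 24 hours. Total RNA was then converted to cDNA, amplified with reporter-specific primers and analysed by fluorescent capillary electrophoresis, using DMSO-treated wells as baseline.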

Assay [8] in a line: ATG_GLI_CIS: Attagene CIS-FACTORIAL HepG2 Assay for human Zinc Finger Protein GLI1 (AID 2282945). The settings on record: HepG2, Attagene cis-factorial reporter mRNA, GLI element; actives raise or lower the signal. The gist of the method: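 Transiently transfected HepG2 cells report endogenous transcription factor activity via cis-element-driven reporter units. After 24 h compound exposure, reporter mRNA was measured by RT-PCR with capillary electrophoresis; bidirectional fitting against DMSO baseline.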

Assay [9] can be described thus: ATG_ERE_CIS: Attagene CIS-FACTORIAL HepG2 Assay for Estrogen Response Element (ERE) (AID 2282940). The settings on record: HepG2 ERE cis-reporter, Attagene RNA transcript; actives raise or lower the signal. Put shortly: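 Human liver cells (HepG2) bearing transiently transfected, promoter-regulated reporter units were exposed 24 h. Reporter mRNA induction was detected by capillary electrophoresis of labelled RT-PCR products and fitted bidirectionally to DMSO.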

Assay [10] is described as follows: ATG_FoxO_CIS: Attagene CIS-FACTORIAL HepG2 Assay for human Forkhead box O (FoxO) (AID 2282943). The note with it: HepG2 Attagene cis-reporter, FoxO element, mRNA; actives raise or lower the signal. The gist of the method: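 Read-out: fluorescence of 6-FAM-labelled reporter cDNA fragments resolved by capillary electrophoresis. Transiently transfected HepG2 cells were dosed for 24 h; activity fitted in both directions relative to DMSO controls.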

Each structure is given as a SMILES string. Active and inactive are the calls of the source. The calls were made as follows: active = hit-call score of the fitted dose curve at least 0.9, where 1 is the maximum; inactive = score below 0.9.

In the case of `CCCCCC=CCC(=O)OC`, the outcome in [1], in assay [2], in [3], in assay [4], in assay [5] and in [6] was inactive. Further, the molecule was classed as inactive in assay [7] and in assay [8].

With `CCCCCCCCCCCCCCCCCC(=O)OCC(CC)CCCC` (centres undefined), the result in assay [1], in assay [2], in assay [3], in [4], in assay [5] and in [6] was inactive. For the same molecule, the molecule was classed as inactive in assay [7] and in [8].

Consider `O=Nc1ccc(Nc2ccccc2)cc1`, for which the half-maximal activity concentration (AC50) in assay [1] is 9.04 µM (active); in [3], 37.7 µM (active); in assay [6], 47.9 µM (active); in assay [8], 55 µM (active). In addition, the result in assay [2], in assay [9], in [5], in [10] and in assay [7] was inactive.

In the case of `CCCCCCCCCCCCCCCC(=O)O`, the outcome in [1], in assay [2], in assay [3], in assay [4], in [5] and in assay [6] was inactive. Besides, the molecule was classed as inactive in assay [10] and in [8].

As to `COc1cc(C)cc(O)c1`, the result in assay [1], in assay [2], in assay [3], in assay [4], in assay [5] and in assay [7] was inactive. In addition, in [8], the call was inactive.

Consider `CCCCO`, for which the outcome in assay [1], in assay [2], in [3], in assay [4], in assay [5] and in assay [10] was inactive. Also, the molecule was called inactive in assay [7] and in [8].

For `Cc1c(Cl)c(=O)oc2cc(O)ccc12`, the result in [1], in assay [2], in assay [3], in assay [4], in [5] and in assay [6] was inactive. For the same molecule, the molecule was classed as inactive in [7] and in [8].

Take `O=C=NC1CCC(CC2CCC(N=C=O)CC2)CC1` (centres undefined): the AC50 is 76.9 µM (active) in assay [1], 100 µM (active) in assay [4] and 174 µM (active) in assay [8]. For the same molecule, the molecule was called inactive in [2], in assay [3], in assay [5], in assay [10] and in assay [7].

On to `CC1(C)OC[C@@H]2O[C@@]3(C(=O)O)OC(C)(C)O[C@H]3[C@@H]2O1`, for which the result in assay [1], in assay [2], in [3], in assay [4], in [5] and in assay [6] was inactive. In addition, the molecule was classed as inactive in assay [7] and in assay [8].

For the molecule `CCCCC/C=C/C=C/C=O`, the outcome in assay [1], in assay [2], in assay [3], in assay [4], in assay [5] and in [6] was inactive. The molecule was classed as inactive in [7] and in assay [8].

As for `NCCCCCCN`, the result in assay [1], in assay [2], in assay [3], in assay [4], in assay [5] and in assay [6] was inactive. Also, the call in assay [7] and in [8] was inactive.

Consider `Nc1ccc(S(N)(=O)=O)cc1`, for which the outcome in assay [1], in assay [2], in [3], in assay [4], in [5] and in assay [7] was inactive. Also, in assay [8], the outcome was inactive.

For `CCCCCC(CO)CCC` (centres undefined), the result in assay [1], in [2], in [3], in assay [4], in assay [5] and in assay [10] was inactive. The outcome in assay [7] and in [8] was inactive.

Turning to `O=C(O)c1ccc([N+](=O)[O-])cc1`, the result in [1], in assay [2], in [3], in [4], in [5] and in [6] was inactive. For the same molecule, the molecule was called inactive in [8].

On to `O=S(=O)(O)c1cccc2c(S(=O)(=O)O)cccc12`, for which the result in [1], in assay [2], in [3], in [4], in assay [5] and in [10] was inactive. Moreover, the molecule was classed as inactive in assay [7] and in assay [8].

Take `CCCCCCCCCCCCN`: the outcome in assay [1], in assay [2], in assay [3], in [4], in [5] and in [6] was inactive. The molecule was classed as inactive in assay [7] and in assay [8].

`O=CCCc1ccccc1`: the outcome in assay [1], in assay [2], in assay [3], in assay [4], in assay [5] and in assay [10] was inactive. Further, the call in [7] and in assay [8] was inactive.

Regarding `C=CCOc1nc(OCC=C)nc(OCC=C)n1`, the result in assay [1], in [2], in assay [3], in [4], in assay [5] and in assay [10] was inactive. The outcome in assay [7] and in [8] was inactive.

For the molecule `C=CC[N+](C)(C)CC=C`, the result in assay [1], in [2], in assay [3], in assay [4], in assay [5] and in assay [6] was inactive. Also, the result in assay [7] and in [8] was inactive.

Turning to `O=C[C@@H](O)[C@H](O)[C@H](O)CO`, the outcome in [1], in assay [2], in [3], in [4], in assay [5] and in assay [6] was inactive. For the same molecule, the call in assay [10] and in assay [8] was inactive.

Regarding `CC(C=O)Cc1ccc(C(C)C)cc1` (centres undefined), the outcome in assay [1], in [2], in assay [3], in assay [4], in assay [5] and in assay [6] was inactive. For the same molecule, the outcome in assay [7] and in assay [8] was inactive.

Take `[Ca+2]`: the result in [1], in [2], in assay [3], in assay [4], in assay [5] and in assay [10] was inactive. In addition, the molecule was classed as inactive in assay [8].

With `O=C(O)Cc1cccc2ccccc12`, the result in [1], in assay [2], in [3], in assay [4], in assay [5] and in assay [6] was inactive. The result in [7] and in [8] was inactive.

Take `CC1(CO)CN(c2ccccc2)NC1=O` (centres undefined): the outcome in assay [1], in assay [2], in assay [3], in [4], in assay [5] and in assay [10] was inactive. The call in assay [7] and in [8] was inactive.

For `CCO[Si](CCCS)(OCC)OCC`, the result in assay [1], in assay [2], in [3], in [4], in assay [5] and in [6] was inactive. The molecule was classed as inactive in assay [7] and in assay [8].

Turning to `CCCCCNCCCCC`, the outcome in assay [1], in [2], in [3], in [4], in assay [5] and in assay [10] was inactive. Moreover, the outcome in assay [7] and in assay [8] was inactive.

Consider `O=C(Cl)c1cccc(C(=O)Cl)c1`, for which the outcome in assay [1], in assay [2], in assay [3], in [5], in assay [6] and in assay [10] was inactive. For the same molecule, the molecule was called inactive in [7] and in [8].

With `CCCCCOC(=O)CCC`, the outcome in [1], in assay [2], in [3], in assay [5], in assay [6] and in assay [10] was inactive. Further, the outcome in assay [7] and in assay [8] was inactive.

In the case of `Cc1c(N(C)C)c(=O)n(-c2ccccc2)n1C`, the outcome in [1], in assay [2], in [3], in assay [9], in assay [5] and in [6] was inactive. In addition, the molecule was called inactive in assay [10], in assay [7] and in assay [8].

Consider `BrC1CCC(Br)C(Br)CCC(Br)C(Br)CCC1Br` (centres undefined), for which the outcome in assay [1], in assay [2] and in assay [9] was inactive. Besides, the AC50 in assay [3] was 35.9 µM (active); in assay [5] it was 143 µM (active); in assay [8], 69.1 µM (active).

Regarding `OCCCCCO`, the outcome in assay [1], in assay [2], in assay [3], in assay [9], in assay [5] and in assay [6] was inactive. Also, the outcome in [10], in assay [7] and in assay [8] was inactive.

Take `COc1nc(C)nc(N)n1`: the outcome in assay [1], in [2], in assay [3], in assay [9], in assay [5] and in assay [6] was inactive. For the same molecule, the outcome in [10], in assay [7] and in assay [8] was inactive.
